Bioassay records: PubChem, several laboratories
Mtb FBA inh = Mtb fructose-bisphosphate aldolase inhibition | inhibition, % at 1 µM | 360,000 compounds, 2.3% hits | purified M. tuberculosis FBA, fluorescence read-out; in the data active = inhibition above about 27%;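 also: 0% = vehicle and 100% = reference inhibitor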
Target sequence (P9WQA3 whole entry, looked up): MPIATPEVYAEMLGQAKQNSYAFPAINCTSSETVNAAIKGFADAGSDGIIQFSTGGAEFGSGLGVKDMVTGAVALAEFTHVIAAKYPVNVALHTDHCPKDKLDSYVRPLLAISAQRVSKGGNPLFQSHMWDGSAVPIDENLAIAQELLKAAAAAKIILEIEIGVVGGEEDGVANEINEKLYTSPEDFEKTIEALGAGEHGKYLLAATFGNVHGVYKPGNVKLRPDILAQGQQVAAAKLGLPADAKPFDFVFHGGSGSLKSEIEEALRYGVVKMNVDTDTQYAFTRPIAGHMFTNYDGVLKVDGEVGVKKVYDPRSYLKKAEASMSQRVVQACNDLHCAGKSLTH
PrPC TRFRET = cell surface PrPC inhibition, primary TR-FRET screen; inhibition, % at 13.8 µM; TR-FRET read-out; 370,000 compounds, 0.43% hits; in the data active = inhibition above about 24%; also: 0% = median of the test wells and 100% = reference compound wells
Vc quorum ag = induces V. cholerae light production without autoinducers; AID 588436; V. cholerae BH1578 lux reporter, luminescence, 6 h; 350,000 compounds, 0.16% hits; activation, % at 18.7 µM; in the data active = activation mostly above about 9.7%, no sharp cut-off
3CLpro inhibitor = SARS-CoV 3CLpro protease inhibition; recombinant SARS-CoV 3CLpro, quenched FRET peptide cleavage; inhibition, % at 6 µM; P0C6X7; 290,000 compounds, 0.14% hits; in the data active = inhibition above about 12%
GDH-TPI counter = inhibits GDH-TPI coupling enzymes, artifact for Mtb FBA screen; GDH-TPI coupled enzyme counterscreen, NADH absorbance; inhibition, % at 4.8 µM; 360,000 compounds, 1.2% hits; AID 588335; in the data active = inhibition above about 30%;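 also: 0% = DMSO wells and 100% = wells lacking the enzyme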
* = called active by the depositor; i = inactive; . = not tested or not shown; + = active, no number. Most compounds without a hit are left out; they make up all but 3.9% or so of the library.

SMILES	Mtb FBA inh	PrPC TRFRET	Vc quorum ag	3CLpro inhibitor	GDH-TPI counter
O=[N+]([O-])c1cccc(NC(=S)N2CCN(c3ccccn3)CC2)c1	-2	-4	-2	-1	4
ON=C(CCc1ccccc1)c1ccccc1	4	3	0	.	-1
CC(=O)c1ccc(N2CCN(C(=O)C(=O)c3c(C)[nH]c4ccccc34)CC2)cc1	-4	-1	i	3	34*
O=S(=O)(NC1=NCCCCC1)c1ccc2sc(NS(=O)(=O)c3ccc4ccccc4c3)nc2c1	2	-9	i	7	-1
COCCN1Cc2cc(C(=O)OC)c3c(c2C1=O)c1cc(F)ccc1n3C(=O)c1ccccc1	.	5	.	.	.
COc1ccc2c(c1)CN1CN(CC(C)C)S(=O)(=O)CC21 (stereo not drawn)	.	4	.	.	.
Cc1cccc2nc(COc3ccc(-c4ccccc4)cc3)cn12	.	.	.	0	.
CC(O)CNc1cc(N)c([N+](=O)[O-])cc1[N+](=O)[O-] (stereo not drawn)	-5	-55	i	-2	43*
Cn1nc(-c2ccccc2)c2ncc(C(F)(F)F)cc21	28*	.	0	-6	6
COc1cc(OC)cc(C(=O)NC2CC(C)(C)NC(C)(C)C2)c1	+	7	1	2	14
COC(=O)c1ccc(Cn2c(C)c(C(=O)Nc3cccc(Oc4ccccc4)c3)sc2=O)o1	0	-2	0	.	2
Nc1c(Cl)ncnc1N/N=C/c1ccncc1	-4	-19	i	1	48*
O=C(CNc1ccc2c(c1)OCO2)N/N=C\c1cn(Cc2ccccc2)c2ccccc12	1	13	-1	7	31*
O=C(O)c1cccc(Cn2c(Cl)c(/C=N/Nc3ccccc3)sc2=O)c1	2	.	-1	5	24
CCOC(=O)c1ccc2nc(NC(=O)c3ccco3)sc2c1	22	-4	i	0	36*
COc1ccc(Nc2oc(-c3ccccc3F)nc2C#N)cc1	2	5	-1	6	22
Cn1c(C(=O)NCc2ccccn2)cc2c(=O)n3ccccc3nc21	196*	-1	i	2	27
CC(C)(C)OC(=O)N1CCC2CCN(CCc3ccccc3)CC21 (stereo not drawn)	.	-1	.	.	.
Cc1ccc(C(=O)OCC(=O)Nc2ccc(N(C)C)cc2)cc1NC(=O)c1ccco1	-6	-6	-1	2	-8
CC1(Cc2cc(Cl)ccc2C(F)(F)F)C(=O)Nc2cc(C(F)(F)F)ccc21 (stereo not drawn)	-1	5	0	.	3
Cn1cnnc1Sc1ccc(/C=C/C(=O)c2ccc(O)cc2)cc1[N+](=O)[O-]	-3	-12	i	-2	37*
CCOC(=O)c1ccc(-c2ccc(/C=N/NC(=O)Cc3nnc(N)s3)o2)cc1	21	-21	0	2	40*
COC(=O)c1ccc2c(C)c(C3(O)CCCCC3)[nH]c2c1	+	12	i	.	17
CCN(CC)CCNc1nc(-c2ccco2)c2c(c1C#N)CC(C)(C)OC2	25	-13	i	-4	13
O=S(=O)(c1cccc(F)c1)N1CCN(c2nc(-c3cccnc3)nc3ccccc23)CC1	-2	-10	-1	.	-1
SMILES	Mtb FBA inh	PrPC TRFRET	Vc quorum ag	3CLpro inhibitor	GDH-TPI counter
COc1ccc(NC(=O)c2cc3c(CO)cnc(C)c3oc2=Nc2cccc(C)c2)c(OC)c1	6	-4	20*	-2	8
Cn1c(=O)c2cc(NC(=O)Nc3ccccc3)ccc2n1Cc1ccccc1	142*	13	-3	.	4
Cc1nonc1NC(=O)CSc1nnc(-c2ccoc2C)n1-c1cccc(Cl)c1	2	-4	1	3	-3
COc1ccc(/C(O)=C2/C(=O)C(=O)N(Cc3cccnc3)C2c2ccncc2)cc1F (stereo not drawn)	0	-7	i	2	18
O=C(Cc1ccc(F)cc1)Nc1nnc(-c2ccc(F)cc2)o1	3	5	i	0	-5
COc1ccc2c(c1)oc(=O)c1cc(OC)ccc12	138*	-2	0	3	-1
COc1ccccc1C(=O)NCCCN1CCCC1=O	-1	-4	-1	3	-11
C/C(=N\NC(=S)Nc1ccccc1C)c1cc2ccccc2o1	2	10	0	5	49*
CCCCn1c(O)c(/C=N/N2CCOCC2)c(=O)[nH]c1=S	3	-3	i	-3	37*
COc1ccc(C(=O)Nc2cccc(/C=C/c3nc4ccccc4c(=O)[nH]3)c2)cc1	1	-12	-1	-1	39*
CN(C)c1ccc(/C=C(/NC(=O)c2ccccc2)C(=O)NCCN2CCOCC2)cc1	-3	-4	i	2	28
Cn1c(=O)c2cc(NC(=S)NCc3ccccc3F)ccc2n1Cc1ccc(F)cc1	12	12	i	.	9
Cc1cc(C(=O)NN=Cc2cccc(O)c2)n[nH]1	.	0	.	.	.
Cc1cc(=O)[nH]c2cc(Cl)ccc12	1	8	i	0	12
O=C(OCC(=O)N1CCOCC1)c1ccc(O)cc1	+	4	0	1	14
COc1ccc(OC)c2[nH]c(C(=O)N3CCC(C(=O)O)CC3)cc12	2	-4	-8	2	11
COC(=O)c1ccc(CSc2ncnc3c2sc2nc(N4CCOCC4)c4c(c23)CCCC4)o1	4	-2	0	-2	32*
CCOC(=O)c1ccc(N2CCOCC2)c(NC(=O)c2c(-c3ccccc3)noc2C)c1	0	18	-1	-8	2
CCCNC(=O)N1CCN(c2nc(C(C)C)c3c(c2C#N)CC(C)(C)OC3)CC1	3	-2	0	0	-14
C=CCc1cc(OC)ccc1OCCCCn1cncn1	2	-4	-1	-1	8
COc1ccc(-c2cc(C(F)(F)F)nc(SCC(N)=O)n2)cc1	114*	5	i	1	14
CCOC(=O)N1CCN(c2c(N3CCc4ccccc43)c(=O)c2=O)CC1	0	-13	.	0	51*
C#CCOc1c(/C=C\c2nc(O)c([N+](=O)[O-])c(=O)[nH]2)cc(Br)cc1OC	-4	-7	0	3	49*
Nc1ccc(-c2nc3c(Cl)c(N)ccc3[nH]2)cc1	+	9	-5	1	38*
Cc1cc(N)ccc1-n1nc2ccccc2n1	2	-5	-1	.	17
Cc1cccc(NC(=O)CN2C(=O)N/C(=C\c3ccc(N4CCOCC4)cc3)C2=O)c1	-3	-7	-1	0	31*
COc1ccc(S(=O)(=O)N(C)C)cc1NC(=O)CCCSc1ccccc1	0	4	0	3	-5
COc1cccc(C=C2SC(=S)N(Cc3ccco3)C2=O)c1OC	.	-3	.	.	.
CCN(C(=O)c1cnc2scc(C)n2c1=O)c1ccccc1C	3	1	0	-1	31*
Cc1ccc(-c2cn3cccnc3n2)cc1NC(=O)c1cccs1	+	-5	0	3	18
